Sampled rows, rich in hits. Any-hit rate of the full collection: about 7.2%.
FMDV antiviral = foot and mouth disease virus antiviral activity; FMDV antiviral cell-based qHTS; Potency, µM (titrated, usually from 57.9 µM), for inactives: top-dose activity change, negative = inhibition, most hits filed as inhibitors; 1.2% of 410,000 active; calls by dose curve; tested in HEK293T cells; also: read-out not given here; nearly all actives have a fitted effect of over 45% in size
Marburg entry inh = inhibitors of Marburg virus binding or cell entry; 1.8% of 300,000 active; AID 540276; Potency, µM (doses to about 37.8 µM), without a hit: at the highest dose activity change, negative = inhibition, hits mostly inhibitors; Marburg virus pseudotyped entry inhibition, cell reporter; calls by dose curve; tested in HEK293 cells
LASV entry inh = blocks Lassa virus binding to or entry into cells | Lassa virus pseudotype entry inhibition, cell reporter | Potency, µM (titrated, usually from 37.9 µM), for the others: at the highest dose activity change, negative = inhibition, actives largely listed as inhibitors | 1.2% of 300,000 active | AID 540256; calls by dose curve; tested in HEK293 cells; also: nearly all actives have a fitted effect of over 50% in size
Sm TGR block = S. mansoni TGR enzyme inhibition | 3% of 360,000 active | Q962Y6 | AID 485364 | Potency, µM (top dose mostly 114 µM), for the others: at the top dose activity change, negative = inhibition, actives largely listed as inhibitors | purified TGR, DTNB reduction, TNB absorbance 405 nm; also: nearly all actives have a fitted effect of over 60% in size
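TGR 20 nM + NADPH 100 uM (dispensed conc.), cpd preinc 15 min RT; start with NADPH (500 uM addition) then DTNB (15 mM addition). Kinetic TNB absorbance, 405 nm filter. Four-parameter Hill fit across titration.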
HCV inh = inhibitors of hepatitis C virus infection. Huh7.5.1 HCVcc-Cre infection, luciferase reporter, 44 h. Potency, µM (highest dose often 41.8 µM), without a hit: at the top dose activity change, negative = inhibition, usual class: inhibitors. 3.4% of 340,000 active. AID 651820
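Cells (1,000/well) were plated 4 h before compound, then infected with HCVcc-Cre virus (~0.5 moi). After 44 h further culture, infection was read as luciferase luminescence following a 15 min substrate incubation at room temperature.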
RE007 growth inh = less growth of the S. pombe RE007 Vpr strain; S. pombe RE007 Vpr strain, BacTiter-Glo ATP luminescence, 24 h; Potency, µM (titrated, usually from 92.2 µM), for the others: at the top dose activity change, negative = less growth, hits mostly inhibitors; 0.21% of 360,000 active; AID 651644; active = well fitted falling curve with a large enough effect; inconclusive = small, poorly fitted or top-dose-only effect; inactive = no such curve, though single readings can be large or run the other way; also: nearly all actives have a fitted effect of over 50% in size
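Fission yeast strain RE007, carrying one chromosomally integrated HIV-1 vpr copy, was seeded at OD 0.01 in PMG+AL medium with 23 nL pinned compound. After 24 h at 30 °C and 99% humidity, viability was read by BacTiter-Glo luminescence.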
An asterisk follows results filed as active; ? = inconclusive; · = no result given; ! = not active in a repeat; [ ] = another dose, or the depositor's remark. Unless noted, calls follow the shape of the dose curve; as a rule, active = well fitted curve in the direction sought with a large enough effect; inconclusive = small, poorly fitted or top-dose-only effect, or another doubt; inactive = no such curve, though single readings can be large; an effect the other way counts as inactive or inconclusive. % is scaled to controls: 0 for no effect and ±100 for the full control effect; potency is read from the fitted curve at half-maximal effect.

SMILES | FMDV antiviral | Marburg entry inh | LASV entry inh | Sm TGR block | HCV inh | RE007 growth inh
C=Cc1ccc(Cn2c(C(=O)O)c(CNCCc3ccco3)c3ccc(C)cc32)cc1 | -7% | · | -7%[46.1 µM] | 22µM* | · | ·
Cc1ccccc1N1C(=O)NC(=O)/C(=C/c2ccc(N3CCOCC3)o2)C1=O | -6% | ? | 0% | 22µM* | 1% | 5%
CCOc1ccc(-c2cc3c(=O)n(Cc4nc(-c5ccc(OC(C)C)cc5)oc4C)ccn3n2)cc1Cl | 30% | 24%[46.1 µM] | 15%[46.1 µM] | -7% | · | ·
Cc1cccc(C)c1OCC(O)CN1CCC(CN2C(=O)c3cccc4cccc(c34)C2=O)CC1 (configuration not stated) | 22µM* | ? | ? | ? | ? | -31%
Cn1ccc2c(-c3ccc(F)cc3)cc3c(c21)C1CCC3O1 (configuration not stated) | · | · | 1%[46.1 µM] | · | · | ·
c1cc2c(cc1CCNC1C3CC4CC(C3)CC1C4)OCO2 (configuration not stated) | 2% | ? | -20% | -5% | ? | 3%
COc1ccccc1N1CCN(c2ccc(-c3ccccc3)nn2)CC1 | -61% | 1.6µM* | 3.5µM* | -1% | ? | -20%
CC1=C(C(N)=O)C(c2cccc(F)c2)n2nc(SCc3ccccc3)nc2N1 (configuration not stated) | -15% | · | -10%[46.1 µM] | ? | · | ·
Cc1ccccc1CN1CCc2nc(N3CCN(c4ccccn4)CC3)ncc2C1 | ? | · | -28%[46.1 µM] | 7% | · | ·
CC(=O)N1CCc2c(sc3c2c(=O)n(-c2ccccc2C)c(=O)n3CC(=O)c2ccccc2)C1 | 0% | 11%[46.1 µM] | · | -3% | · | ·
Cc1c(Cl)cccc1-n1ncc(C(=O)N2CCN(C)CC2)c1C1CCN(C(=O)OC(C)(C)C)CC1 | -10% | · | ? | -1% | · | ·
CCc1c(C)c(C#N)c2nc3ccccc3n2c1Nc1cccc(C(F)(F)F)c1 | 0% | -25%[46.1 µM] | -7%[46.1 µM] | 2% | · | ·
Cc1cccc(N2CCN(C(=O)C3CC(=O)N(c4ccc5c(c4)OCCO5)C3)CC2C)c1 (configuration not stated) | ? | · | · | 45µM* | 11µM* | 0%
CCOC(=O)CSC1=NC(=O)/C(=C/c2ccc(OC)cc2)S1 | 25µM* | ? | ? | 6.3µM* | ? | ?
Cc1cnc(CNc2ccnc(-c3cccc(C#N)c3)n2)cn1 | 0% | · | · | · | · | ·
CC(=O)C1(C)OC(N)=C(C#N)C(c2ccccc2)C1(C#N)C#N (configuration not stated) | 2% | 0% | 0% | 11µM* | 14% | 18%
COC(=O)COc1ccc2oc(=O)cc(-c3cc4ccccc4o3)c2c1 | -6% | · | · | 0% | -4% | -3%
COc1ccc(-c2nn(-c3ccccc3)cc2/C=C2/SC(=S)N(CCC(=O)O)C2=O)cc1 | -17% | 12% | -16% | -15% | 36% | 3%
COC(=O)C1=C(c2ccc(Cl)c(C(F)(F)F)c2)C[C@@H]2CC[C@H]1N2C(=O)N1CCC(O)(c2ccc(Cl)cc2)CC1 | ? | · | · | · | 10µM* | 6%
O=C(CCNNC(=O)c1ccncc1)NCc1ccccc1 | -25% | ? | ? | 40µM* | 14%[8.37 µM] | 2%[18.4 µM]
O=C(CCc1ccccc1)NCc1ccncc1 | -5% | · | · | -1% | 10% | -14%
Cc1oc(-c2ccc(Cl)cc2)nc1CN1CCC(C(=O)NCCCN2CCOCC2)CC1 | -2% | 13µM* | ? | -5% | 8.9µM* | -4%
Cc1ccc2nc(-c3ccc(NC(=O)COC(=O)c4ccco4)cc3)sc2c1 | -55% | 1.3µM* | 2.2µM* | -16% | 4% | 8%
COc1ccccc1N1CCN(C(=O)c2sc3nc(-c4ccccc4)cn3c2C)CC1 | · | ? | -3% | -2% | 11µM*! | 10%
CCCn1c2c(c(O)c(C(=O)NC)c1=O)CCCC2 | -13% | 0% | 6% | 2% | ? | -19%
SMILES | FMDV antiviral | Marburg entry inh | LASV entry inh | Sm TGR block | HCV inh | RE007 growth inh
CP(=O)(Nc1cc(Cl)ccc1Cl)c1nc2c(s1)CCCC2 (configuration not stated) | -3% | · | · | 8.9µM* | 14% | 19%
Cc1ccc(Cl)c(NC(=O)CCl)c1Cl | -19% | 6.3µM* | ? | 32µM* | -20% | 7%
CN1C(=O)/C(=C/c2cccc([N+](=O)[O-])c2)C(=O)N1c1ccccc1 | 32µM* | 13% | ? | 25µM* | 30% | -12%
CN(Cc1cccnc1)C(=O)CCCc1c[nH]c2ccccc12 | 18% | -1%[46.1 µM] | · | 32µM* | -12% | -6%
COc1ccccc1CNC(=O)c1cnn2c(C)c(Cc3ccc(F)cc3)c(C)nc12 | -12% | · | ? | 17% | · | ·
COc1ccc(NC(=O)CSc2ccc3ccccc3c2)cc1S(=O)(=O)N1CCCCC1 | ? | ? | ? | 1% | 5µM* | -11%
CCCC(=O)Nc1ccc(C2C(=O)c3ccccc3C2=O)cc1 | 10µM* | ? | -50% | -13% | 5µM* | -25%
CCC1CN(CCC(=O)NC2CCOC(C)(C)C2)Cc2cc(OC)ccc2O1 (configuration not stated) | -9% | · | · | · | · | ·
O=C(O)c1ccc(/C=C(\c2nc3ccccc3[nH]2)c2nc3ccccc3s2)cc1 | -11% | ? | 19% | ? | 27% | -9%
Cc1cc(N/N=C/c2ccc(F)cc2)nc(NCc2ccccc2)n1 | -18% | ? | ? | -22% | 11µM* | -21%
COc1cc(C2c3c(oc4cc(C)c(C)cc4c3=O)C(=O)N2CCCN2CCOCC2)ccc1O (configuration not stated) | -11% | 13%[46.1 µM] | 17%[46.1 µM] | 35µM* | · | ·
CCCN(CC#CCOc1ccc(OC)cc1)CCC | -17% | -7% | 1% | 13µM* | 6% | 3%
Cc1ccc(S(=O)(=O)N2CCOCC2)cc1C(=O)N1CCN(c2ccc(C(F)(F)F)cn2)CC1 | ? | ? | ? | · | 10µM* | 0%
N#Cc1cc(N2CCCCC2)c([N+](=O)[O-])cc1C#N | 0% | 3% | 2% | 3% | 20% | 17%
CN(C[C@H](Cc1ccccc1)N(C[C@H](c1ccccc1)N(CCc1ccccc1)N=O)N=O)N=O | 19% | · | · | 13µM* | -4% | 10%
C=CCn1c(SCC(=O)NNC(=O)Nc2ccc(C)cc2)nnc1-c1ccccc1 | -11% | · | · | -3% | 12% | 5%
COc1ccc(C(N)CCc2ccco2)cc1 (configuration not stated) | 4% | ? | 4% | -17% | 8% | 14%

Source: PubChem BioAssay
